In the supplement of paper PMC6555819:

Legend:
Test in all cases: PBM binding z-score (relative to random genomic background probes); higher = stronger binding; sequences stand for … in GC…GCGATTGACAGCGTAGAATGAAGG
[1] = tested on: FXR:RXRa (NR concentration 270 nM, RXRa partner concentration 90 nM)
Procedure, shortened: (§1)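 Ligand-free nuclear receptor dimers were bound for 1 h to custom Agilent 4×180K protein-binding microarrays. Detection used antibodies against each partner (one per run). Binding z-scores rest on regression-normalized fluorescence, with random background probes as the reference.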

[2] = tested on: LXRa:RXRa (NR concentration 270 nM, RXRa partner concentration 90 nM)
Procedure, shortened: as §1

[3] = tested on: LXRa homodimer (NR concentration 270 nM)
Procedure, shortened: as §1

[4] = tested on: LXRb:RXRa (NR concentration 270 nM, RXRa partner concentration 90 nM)
Procedure, shortened: as §1

[5] = tested on: LXRb homodimer (NR concentration 270 nM)
Procedure, shortened: as §1

[6] = tested on: PPARa:RXRa (NR concentration 270 nM, RXRa partner concentration 90 nM)
Procedure, shortened: as §1

[7] = tested on: PPARg:RXRa (NR concentration 180 nM, RXRa partner concentration 90 nM)
Procedure, shortened: as §1

[8] = tested on: PPARg:RXRa 270nM:90nM, anti-RXR (NR concentration 270 nM, RXRa partner concentration 90 nM)
Procedure, shortened: as §1

[9] = tested on: PPARg:RXRa 30nM:10nM, anti-RXR (NR concentration 30 nM, RXRa partner concentration 10 nM)
Procedure, shortened: as §1

[10] = tested on: PPARg:RXRa 90nM:30nM, anti-RXR (NR concentration 90 nM, RXRa partner concentration 30 nM)
Procedure, shortened: as §1

[11] = tested on: PPARg:RXRa DBDmut IVT, anti-RXR (DBD mutation: RXRa K156A/R161A, NR concentration 270 nM, RXRa partner concentration 90 nM)
Procedure, shortened: as §1

[12] = tested on: PPARg:RXRa IVT, anti-PPARg (NR concentration 270 nM, RXRa partner concentration 90 nM)
Procedure, shortened: as §1

[13] = tested on: PPARg DBDmut:RXRa IVT, anti-PPARg (DBD mutation: PPARg1 K132A/R137A, NR concentration 270 nM, RXRa partner concentration 90 nM)
Procedure, shortened: as §1

[14] = tested on: PPARg DBDmut IVT, anti-PPARg (DBD mutation: PPARg1 K132A/R137A, NR concentration 270 nM)
Procedure, shortened: as §1

[15] = tested on: PPARg homodimer (NR concentration 180 nM)
Procedure, shortened: as §1

[16] = tested on: PXR:RXRa (NR concentration 270 nM, RXRa partner concentration 90 nM)
Procedure, shortened: as §1

[17] = tested on: PXR homodimer (NR concentration 270 nM)
Procedure, shortened: as §1

[18] = tested on: RARa:RXR (NR concentration 270 nM, RXRa partner concentration 90 nM)
Procedure, shortened: as §1

[19] = tested on: RARa homodimer (NR concentration 270 nM)
Procedure, shortened: as §1

[20] = tested on: RARb:RXRa (NR concentration 270 nM, RXRa partner concentration 90 nM)
Procedure, shortened: as §1

Row | Sequence | PBM binding z-score [1] | PBM binding z-score [2] | PBM binding z-score [3] | PBM binding z-score [4] | PBM binding z-score [5] | PBM binding z-score [6] | PBM binding z-score [7] | PBM binding z-score [8] | PBM binding z-score [9] | PBM binding z-score [10] | PBM binding z-score [11] | PBM binding z-score [12] | PBM binding z-score [13] | PBM binding z-score [14] | PBM binding z-score [15] | PBM binding z-score [16] | PBM binding z-score [17] | PBM binding z-score [18] | PBM binding z-score [19] | PBM binding z-score [20]
1 | CGAACGAGGGCATGAGTTTATAGCAAATGCCGAT | 0.448 | 0.306 | -0.244 | 0.294 | -1.03 | 1.43 | 1.45 | 1.38 | 0.138 | 0.962 | 3.26 | 2.5 | 0.366 | -0.357 | 0.413 | 1.65 | 1.18 | 0.678 | -0.149 | 2.11
2 | AGATCGAGGGCACGCTGAGTTGATAGCAGAGTAG | 0.624 | 0.579 | -0.704 | 0.248 | -0.854 | 1.83 | 1.76 | 1.47 | 0.155 | 0.951 | 3.66 | 3.58 | 1.3 | 0.665 | -0.311 | 1.31 | 0.0547 | 0.734 | -0.531 | 2.42
3 | CAAACTAGGTCACAGAGGTCAAAGGCCGTGCGTA | 7.21 | 6.33 | 6.87 | 5.9 | 1.61 | 6.36 | 10.5 | 8.37 | 7.41 | 8.58 | 8.7 | 8.85 | 6.92 | 3.61 | 5.45 | 6.54 | 10.8 | 7.58 | 2.81 | 5.22
4 | CCTACTGGGCCATTCAGAGGTCATTGAACATATG | 2.73 | 4.42 | 6.32 | 4.04 | 0.612 | 4.06 | 2.51 | 3.47 | 1.18 | 2.51 | 4.56 | 4.39 | 0.0817 | -0.464 | 3.64 | 5.2 | 3.45 | 5.13 | 1.15 | 3.23
5 | CGTCAAAGTTCAACTAAGGTAACATAAAGCACGC | 7 | 6.17 | 4.4 | 4.25 | 1.93 | 5.1 | 5.41 | 5.57 | 2.61 | 4.55 | 0.273 | 2.52 | 1.34 | 1.66 | 3.27 | 5.54 | 3.1 | 4.35 | 1.57 | 5.25
6 | CCTAGGAGGACAGAAGGTCAGAGCTGTCCGCTTT | 1.3 | 1.59 | 0.0675 | 1.11 | -0.837 | 1.93 | 0.741 | 2.08 | -0.108 | 1.7 | 0.0548 | 0.781 | -1.45 | -0.918 | 0.868 | 1.59 | -0.0903 | 1.98 | 0.629 | 3.02
7 | GGAACGAGGGCAAAGTTGATGGCATCTGTCGACG | 1.36 | 1.13 | -0.0159 | 0.949 | -0.264 | 4.09 | 6.37 | 6.89 | 5.45 | 6.81 | 4.48 | 4.33 | 0.423 | 0.295 | 0.411 | 1.39 | 0.213 | 1.59 | -0.52 | 2.48
